# Source: PubChem (National Center for Advancing Translational Sciences (NCATS))
# FEN1 inh: human FEN1 inhibition | 390,000 compounds, 0.35% hits | Potency, µM (series often up to 114 µM), without a hit: top-dose activity change, negative = inhibition, usual class: inhibitors | AID 588795 | P39748 | Recombinant FEN1 flap cleavage, fluorescence, 15 min; note: potency is the fitted concentration of half-maximal effect; % is set by controls: 0 for no effect and ±100 for the full control effect; nearly all actives have a fitted effect of over 65% in size
# Target sequence (P39748 whole entry, looked up): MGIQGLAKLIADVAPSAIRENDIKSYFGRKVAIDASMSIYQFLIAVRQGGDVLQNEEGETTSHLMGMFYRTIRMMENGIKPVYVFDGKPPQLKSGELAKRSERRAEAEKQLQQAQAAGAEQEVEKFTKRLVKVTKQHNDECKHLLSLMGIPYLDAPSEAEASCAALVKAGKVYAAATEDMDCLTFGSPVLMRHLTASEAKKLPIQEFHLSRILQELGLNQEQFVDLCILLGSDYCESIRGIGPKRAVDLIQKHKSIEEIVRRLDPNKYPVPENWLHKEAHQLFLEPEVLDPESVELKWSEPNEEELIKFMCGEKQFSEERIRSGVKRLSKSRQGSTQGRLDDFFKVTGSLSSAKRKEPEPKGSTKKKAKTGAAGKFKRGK
#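 Recombinant FEN1 (10 nM) was preincubated with pin-transferred compounds for 15 min at room temperature, then flap DNA substrate (50 nM final) was added. Plates were read at 0 and 15 min, and normalized concentration–response data were fitted to a four-parameter Hill equation.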
# WRN inhibitor: WRN helicase (human) inhibition | 360,000 compounds, 0.46% hits | Potency, µM (highest dose often 114 µM), for the others: top-dose activity change, negative = inhibition, usual class: inhibitors | Q14191 | WRN helicase unwinding, fluorescent forked duplex, kinetic; note: potency is the fitted concentration of half-maximal effect; % is set by controls: 0 for no effect and ±100 for the full control effect; nearly all actives have a fitted effect of over 55% in size
#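 Fluorescence dequenching readout, ex 525 nm/em 598 nm, kinetic mode: forked duplex DNA (100 nM final) with adjacent fluorophore and quencher unwound by WRN (20 nM final) with 2 mM ATP. Compound preincubation 15 min, room temperature.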
# PLK1 PBD inh: inhibitors of human PLK1 polo-box domain binding; P53350; Plk1 PBD binding of FITC phosphopeptide, fluorescence polarization; Potency, µM, for inactives: max response, negative = inhibition, actives largely listed as inhibitors; 360,000 compounds, 2.8% hits; AID 720504; note: potency is the fitted concentration of half-maximal effect; series mostly up to about 57 µM; % is set by controls: 0 for no effect and ±100 for the full control effect; nearly all actives have a fitted effect of over 65% in size
# PI5P4Ka inh: inhibitors of human PI5P4K alpha; P48426; PI5P4Kalpha enzyme, ADP-Glo luminescence, 60 min; hits give low values; max response, %; 330,000 compounds, 1.2% hits; active = max response of -50% or lower; inconclusive = between -30% and -50%; inactive = -30% or higher; note: value at the top dose of about 77 µM; % is set by controls: 0 for no effect and ±100 for the full control effect
#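 Quantitative HTS of the MLSMR library against PI5P4Kalpha with substrate. ATP added last at 5 microM final; room temperature, 60 minutes. Remaining ATP depleted, ADP converted and read as luminescence.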
# TCR act: activators of T cell receptors; Potency, µM (doses to about 9.22 µM), without a hit: at the highest dose activation of IL-2 secretion, hits mostly activators; primary human leukocytes, anti-CD3, IL-2 HTRF, 48 h; 330,000 tested, under 10 active; note: % of control where 0% means no effect
#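 IL-2 produced over 48 hr by a-CD3 bead-stimulated primary human leukocytes exposed to compounds was detected with a homogeneous time-resolved FRET immunoassay, 665nm acceptor signal after 320nm excitation.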
# VDR inhibitor: vitamin D3 receptor (human) inhibition; P11473; VDR-SRC2-3 peptide fluorescence polarization, 2 h; 400,000 compounds, 0.93% hits; Potency, µM, inactives show max response, negative = inhibition, actives largely listed as inhibitors; note: potency is the fitted concentration of half-maximal effect; % is set by controls: 0 for no effect and ±100 for the full control effect
# Target sequence (P11473 whole entry, looked up): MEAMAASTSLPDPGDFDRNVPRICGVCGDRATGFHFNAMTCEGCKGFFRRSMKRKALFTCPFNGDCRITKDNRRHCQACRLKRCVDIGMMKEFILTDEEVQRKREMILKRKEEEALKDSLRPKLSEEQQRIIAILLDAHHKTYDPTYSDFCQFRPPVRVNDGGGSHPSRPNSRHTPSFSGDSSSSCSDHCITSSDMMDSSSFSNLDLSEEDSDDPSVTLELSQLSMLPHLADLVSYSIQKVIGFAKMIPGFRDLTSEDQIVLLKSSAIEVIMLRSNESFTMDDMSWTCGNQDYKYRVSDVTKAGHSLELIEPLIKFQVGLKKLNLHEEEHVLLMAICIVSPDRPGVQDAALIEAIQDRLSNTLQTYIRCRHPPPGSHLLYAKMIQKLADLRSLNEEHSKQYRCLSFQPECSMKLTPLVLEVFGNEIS
#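 Signal is fluorescence polarization, reporting how far test compounds block the interaction of VDR with the SRC2-3 coregulator peptide after a 2 h room-temperature incubation.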
# Active calls of the source: *; u = inconclusive; x = no result given; [ ] = remark or other dose. Shown are actives, neighbours in structure and some others; about 3.7% of the full set was active somewhere. Unless noted, calls come from the whole dose curve; as a rule, active = well fitted curve in the direction sought with a large enough effect; inconclusive = small, poorly fitted or top-dose-only effect, or another doubt; inactive = no such curve, though single readings can be large; an effect the other way counts as inactive or inconclusive.
SMILES,FEN1 inh,WRN inhibitor,PLK1 PBD inh,PI5P4Ka inh,TCR act,VDR inhibitor
C[C@@H]1O[C@@H](O[C@H]2[C@H](O)[C@@H](O)[C@H](Oc3c(-c4ccc(O)c(O)c4)oc4cc(O)cc(O)c4c3=O)O[C@@H]2CO)[C@H](O)[C@H](O)[C@H]1O,u,-16.4%,-1.0%,-17.9,2.2%,-10.9%
CNc1sc(C(=O)c2cccs2)c(N)c1-c1nc2ccccc2s1,-23.5%,-27.8%,-17.0%,0.9,-1.6%,2.1%
CCN(c1ccccc1C)S(=O)(=O)c1nnc(NC(=O)c2ccccc2C)s1,16.1%,x,x,x,x,-0.1%
Brc1ccc2nc(-c3ccco3)c(Cc3ccccc3)n2c1,x,-13.0%,-29.2%,u,x,x
COc1ccc(NC(=O)c2c(NC(=O)CCC(=O)O)sc(-c3ccccc3)c2C)cc1,3.7%,2.9%,23.8µM*,-10.5,-4.0%,u
COc1ccc(C(=S)N2CCOCC2)cc1OC(=O)c1cc(OC)c(OC)c(OC)c1,-2.6%,-32.0%,26.7µM*,-7.7,-3.1%,u
CCOC(=O)C1C2C=CC3(CN(Cc4cccs4)C(=O)C13)O2 (centres undefined),1.5%,1.8%,16.8µM*,-27.0,1.2%,-8.2%
CSc1nnc2c(n1)OC1(Nc3ccccc3-2)C(=O)Nc2ccccc21 (centres undefined),-6.4%,-5.3%,26.7µM*,-26.1,-2.5%,-16.6%
c1ccc(Nc2ncnc3ccc(-c4ccoc4)cc23)cc1,x,x,x,x,x,31.6µM*
CSc1nc(SCC(=O)O)c2sc3nc(-c4ccccc4)c4c(c3c2n1)CCC4,u,u,11.9µM*,-17.5,-7.7%,-11.5%
Nc1nc(N=Nc2ccc(O)cc2)cc(=O)[nH]1,x,-15.4%,-26.5%,-51.8*,x,x
O=C(Nc1nc(=O)n(C(=O)C2CC2)s1)c1ccccc1,7.3%,-0.8%,-5.2%,u,3.7%,50.1µM*
O=C(/C=C/c1cccc([N+](=O)[O-])c1)c1ccccc1,x,x,x,x,x,20µM*
COc1ccc(C(=O)c2coc3ccc(OC(C)=O)cc23)cc1,-9.1%,-5.4%,-5.0%,2.5,5.2%,-7.5%
O=C(CC(Nc1ccc(Cl)cc1Cl)C(=O)O)c1ccccc1 (centres undefined),-16.6%,-7.8%,-6.1%,-1.5,-2.5%,79.4µM*
CCOC(=O)c1ccc(CN(Cc2ccccc2)S(=O)(=O)c2ccc(C)cc2)cc1,-3.1%,x,x,x,x,10.6%
O=C(NCc1cccs1)c1ccc(Cn2c(SCc3ccccc3)nc3cccnc32)cc1,-3.6%,x,x,x,x,13.2%
CCOC(=O)c1c(N)sc(C(=O)Nc2ccccc2)c1C,-14.6%,-17.2%,21.2µM*,-3.5,-9.3%,u
CCOC(=O)N1CCc2c(sc3nc[nH]c(=O)c23)C1,-0.6%,-4.0%,9.7%,-8.3,1.3%,-6.3%
O=C(O)c1ccc(Cl)c(S(=O)(=O)N(Cc2ccccc2)c2ccc(Cl)cc2)c1,12.2%,-0.6%,29.9µM*,-8.2,6.8%,-10.8%
NS(=O)(=O)c1ccc(NC(=S)NC2CCCCCC2)cc1,-0.9%,-13.8%[57.1 µM],18.9µM*,4.4,2.9%[46.1 µM],-12.0%
CC(C)Cc1nnc(NC(=O)c2ccc3c(c2)NC(=O)C(C)S3)s1 (centres undefined),5.0%,2.2%,-0.4%,-1.9,0.2%,-12.0%
CCOc1ccccc1NC1=C(Cl)C(=O)N(c2ccc(OC)cc2)C1=O,-1.0%,-29.1%,-17.8%,8.8,10.1%[46.1 µM],u
CCOC(=O)N1CCN(C(=O)CSc2nnc(-c3cc(OC)ccc3OC)o2)CC1,4.9%,-25.2%,3.36µM*,u,5.1%,u
COc1ccc(NC(=O)c2sc3nc[nH]c(=O)c3c2C)cc1Cl,-1.8%,x,x,x,x,5.0%
SMILES,FEN1 inh,WRN inhibitor,PLK1 PBD inh,PI5P4Ka inh,TCR act,VDR inhibitor
CCOc1ccc(C(=S)N2CCOCC2)cc1OC,9.1%,-4.1%,u,-0.2,1.1%[46.1 µM],16.1%
Cc1nc(/C(=N/O)C(N)=O)cs1,-5.8%,1.9%,23.8µM*,1.1,1.5%,-6.9%
CC(=O)Nc1ccc(SC[C@H](CC(C)C)N2CCN(CC(C)C)CCC2=O)cc1,9.1%,3.8%,26.7µM*,-3.3,-4.9%,-23.2%
CCOc1ccc2oc(-c3ccccc3)c(C(N)=O)c2c1,8.2%,4.0%,-5.4%,-8.9,-3.7%,4.6%
CN(C)C(=O)c1ccc(-c2cc(-n3ccnc3)ncn2)cc1,x,x,x,x,x,-3.6%
N#CCCCS(=O)(=O)c1nnnn1C1CCCCC1,x,x,x,x,x,7.9%
COc1cccc(-c2nc3ccccc3c(=O)o2)c1,-7.6%,-1.0%,-2.9%,x,-1.1%,-20.6%
COc1cc(C2Nc3ccccc3C(=O)N2Cc2ccco2)cc(OC)c1OC (centres undefined),-13.6%,x,x,x,x,-11.4%
CCC(=O)Nc1cccc(NC(=S)NC(=O)c2cc3ccccc3o2)c1,9.3%,-3.0%,26.7µM*,0.8,-3.9%,-29.8%
c1ccc(CNc2ncnc3ccccc23)cc1,4.1%,4.7%,-1.0%,0.6,-0.6%,0.7%
COc1ccc(CC(=O)NCC2CCCN(Cc3ccc(F)c(OC)c3)C2)cc1 (centres undefined),13.6%,2.2%,-15.5%,0.4,-2.3%,-9.7%
O=C(NCc1cccnc1)/C(=C/c1ccc(-c2cccc(Cl)c2)o1)S(=O)(=O)c1ccccc1,-2.5%,3.7%,-17.9%,5.1,-3.4%,u
Cc1ccccc1NS(=O)(=O)c1ccc(F)cc1,-4.2%,-0.8%,0.9%,x,1.7%,-2.6%
C/C(=N/NC(=O)c1cc2ccccc2cc1O)c1ccco1,0.5%,-9.4%[11.6 µM],2.4%,-64.5*,-2.5%,3.3%
O=C(Nc1ccc(S(=O)(=O)N2CCC(c3nc4ccccc4s3)CC2)cc1)c1ccccc1,-1.9%,x,x,x,x,15.9%
CN1CCN(Cc2c(O)ccc3cc(Br)ccc23)CC1,8.4%,2.4%,23.8µM*,-8.2,-3.0%,u
CC(C)Sc1nnc2c3ccccc3n(C)c2n1,-4.1%,x,x,x,x,-1.7%
O=C(/C=C/c1ccco1)c1cccc([N+](=O)[O-])c1,-8.5%,u,-20.2%,-72.9*,0.9%,70.8µM*
COc1ccc([N+](=O)[O-])cc1C1NN=C(c2ccccc2O)S1 (centres undefined),-12.5%,-14.5%,-13.8%,-16.9,-1.2%,2.5%
CCOC(=O)c1cc(S(=O)(=O)Nc2ccc(OC)c(Cl)c2)[nH]n1,-3.2%,x,x,x,x,23.9%
CCN(C(=O)COC(=O)Cc1coc2cc(C)ccc12)c1c(N)n(Cc2ccccc2)c(=O)[nH]c1=O,-0.9%,-29.9%,-19.0%,3.1,-2.1%,2.5%
COc1cc2c3nnc(-c4ccccc4)c-3cn(Cc3ccccc3F)c2cc1OC,-6.8%,-22.7%[57.1 µM],21.2µM*,-13.1,1.9%,10.9%
N#Cc1cnc(Sc2ccccc2)nc1,15.6%,6.3%,29.9µM*,-10.2,-1.4%,u
O=c1c2cc(F)ccc2sn1-c1ccc(F)cc1,79.4µM*,-0.6%,3.36µM*,-90.0*,-2.0%,17.8µM*
Cc1ccc(-c2ccccc2NC(=O)CS(=O)CC(=O)Nc2ccc(C)c(Cl)c2)o1 (centres undefined),-19.7%,-17.7%,18.9µM*,0.4,1.7%,44.7µM*
